High-throughput results from PubChem.
Hits are enriched below; roughly 3.6% of the tested compounds scored in any of these assays.
Tau filament bind: qHTS Assay for Tau Filament Binding. Microtubule-associated protein tau (Homo sapiens), P10636. recombinant tau filaments, thioflavin S fluorescence, 15 h; filaments grown with octadecylsulfate alongside compound. Potency, µM (highest dose often 57.1 µM), inactives show at the top dose activity change, negative = inhibition. 71,000 compounds, 2% hits;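 note: % is set by controls: 0 for no effect and ±100 for the full control effect; actives lower thioflavin S fluorescence by blocking filaments or displacing dye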
Target sequence (P10636 whole entry, looked up): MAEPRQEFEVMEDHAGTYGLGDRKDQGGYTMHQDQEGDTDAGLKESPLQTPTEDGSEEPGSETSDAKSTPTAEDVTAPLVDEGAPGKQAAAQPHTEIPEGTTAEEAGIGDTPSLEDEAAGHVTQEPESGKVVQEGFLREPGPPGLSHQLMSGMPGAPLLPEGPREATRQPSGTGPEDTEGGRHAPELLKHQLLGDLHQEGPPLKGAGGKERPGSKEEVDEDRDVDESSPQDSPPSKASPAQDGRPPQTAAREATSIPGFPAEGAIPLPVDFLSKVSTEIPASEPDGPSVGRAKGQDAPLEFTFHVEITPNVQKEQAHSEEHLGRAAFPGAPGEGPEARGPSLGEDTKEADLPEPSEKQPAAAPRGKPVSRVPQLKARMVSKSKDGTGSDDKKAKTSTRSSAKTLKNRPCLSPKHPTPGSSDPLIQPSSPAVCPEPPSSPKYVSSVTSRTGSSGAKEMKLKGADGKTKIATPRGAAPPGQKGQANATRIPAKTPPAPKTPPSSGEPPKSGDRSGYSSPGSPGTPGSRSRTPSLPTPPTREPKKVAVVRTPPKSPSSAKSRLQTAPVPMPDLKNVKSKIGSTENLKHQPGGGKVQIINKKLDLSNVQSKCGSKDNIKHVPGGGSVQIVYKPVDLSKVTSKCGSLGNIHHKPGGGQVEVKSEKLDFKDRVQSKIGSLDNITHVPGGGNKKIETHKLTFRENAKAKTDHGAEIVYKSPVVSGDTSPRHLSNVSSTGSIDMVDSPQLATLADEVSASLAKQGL
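Read-out: ThS fluorescence, 450 nm excitation/510 nm emission; lower signal marks blocked filament formation or displaced dye. Tau at 1 uM with 30 uM ODS, 10 uM ThS, 5 mM DTT, 100 mM NaCl, 10 mM HEPES pH 7.4; 15 h, 37 C.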
CRE Fsk mod: Cell signaling CRE-BLA (Fsk stim); CHO CRE-bla reporter (cAMP response element driving beta-lactamase), forskolin EC10, beta-lactamase ratio; Potency, µM (series often up to 38.2 µM), without a hit: top-dose activity change, negative = inhibition, hits mostly activators; 71,000 compounds, 2.5% hits; AID 662, 2007; active = well fitted activation curve with a large enough effect in the signal ratio, with a control signal flat, not every such curve was filed as active; inconclusive = small, poorly fitted or top-dose-only effect, or effect the other way, or a change in a side signal; the % refers to the signal ratio; note: % of control where 0% means no effect
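Modulation of forskolin-driven signalling is measured in CHO cells carrying a CRE-controlled beta-lactamase reporter. Cells are stimulated with EC10 NKH 477 in the presence of titrated compound for 3 h at 37 °C, then loaded with CCF4 for 2 h at room temperature.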
IkB sig inh: IkB Signaling; ABC-DLBCL IkBa-CBG/CBR dual luciferase ratio, 4 h; response scale: scaled: untreated 0%, proteasome inhibitor 100%; Potency, µM (titrated, usually from 57.1 µM), without a hit: at the highest dose IkBa stabilization activation; 110,000 compounds, 0.04% hits; AID 445, 2006; active = well fitted curve in the direction sought with a large enough effect in the signal ratio, not every such curve was filed as active; inconclusive = small, poorly fitted or top-dose-only effect, or a change in a side signal; the % refers to the signal ratio;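 note: the direction sought is a rising ratio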
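Curves were fitted separately to fusion (green), unfused (red) and ratio luminescence, then classed by r2, magnitude and activity. Cells: OCI-Ly3, 4 h compound plus doxycycline at 37C; 10 uM MG-132 defined full response.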
Hsp90 Hop PPI: qHTS Assay for Disrupters of an Hsp90 Co-Chaperone Interaction. Hsp90 C-terminal peptide / TPR2A (Hop) interaction, human. AlphaScreen TPR2A-His6 binding biotin-Hsp90 C-terminal peptide. Potency, µM (titrated, usually from 57 µM), for the others: at the top dose activity change, negative = inhibition. 71,000 compounds, 0.44% hits; active = well fitted curve in either direction with a large enough effect; inconclusive = small, poorly fitted or top-dose-only effect, or another doubt; note: % is set by controls: 0 for no effect and ±100 for the full control effect
15-hLO inh: qHTS Assay for Inhibitors of 15-hLO (15-human lipoxygenase); purified 15hLO-1, xylenol orange hydroperoxide absorbance; 74,000 compounds, 1.4% hits; Potency, µM (series often up to 57.1 µM), inactives show top-dose activity change, negative = inhibition, usual class: inhibitors; AID 887, 2007; Polyunsaturated fatty acid lipoxygenase ALOX15 (Homo sapiens), P16050; note: % is set by controls: 0 for no effect and ±100 for the full control effect; nearly all actives have a fitted effect of over 55% in size
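Inhibition is scored from a chromogenic endpoint. After 15 min enzyme-compound contact, arachidonic acid (50 uM final) reacts 6 min with 40 nM 15hLO-1 at room temperature, then Fe-XO reagent is added for 30 min and absorbance ratio recorded.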
* marks the source's active call; other numbers are inactive results; i = inactive; ? = inconclusive; / = no result given; [ ] = another dose, or the depositor's remark. Unless noted, calls come from the whole dose curve; as a rule, active = well fitted curve in the direction sought with a large enough effect; inconclusive = small, poorly fitted or top-dose-only effect, or another doubt; inactive = no such curve, though single readings can be large; an effect the other way counts as inactive or inconclusive. Potency is the fitted concentration of half-maximal effect.

SMILES	Tau filament bind	CRE Fsk mod	IkB sig inh	Hsp90 Hop PPI	15-hLO inh
CCc1nc(SCc2cc(=O)c3cc(F)ccc3[nH]2)n[nH]1	/	/	-0.6%	/	/
CN(C)c1ccc(N=Cc2ccco2)cc1	12.6µM*	11.8%	?	?	?
Cc1onc(-c2ccccc2Cl)c1-c1nc(-c2ccccn2)no1	8.0%	12.6µM*	-2.2%	4.4%	-6.2%
CC(C)[C@@H](CC(=O)N[C@@H]1CCCC[C@H]1C(=O)N[C@H](CC(=O)N[C@@H](CCC(=O)O)CC(=O)O)Cc1c[nH]c2ccccc12)NC(=O)C[C@H](Cc1c[nH]c2ccccc12)NC(=O)[C@@H]1CNCC[C@H]1N	-26.3%	-10.2%	-0.1%	15.8µM*	/
Cc1oc(-c2ccc(F)cc2)cc1-c1nn2c(-c3ccco3)nnc2s1	11.9%	-3.8%	2.8%	-1.8%	?
CC1(c2ccc3noc(-c4ccc(Cl)cc4)c3c2)OCCO1	?	-9.9%	0.5%	-0.9%	-6.4%
Cc1cc(NC(=O)c2cc(-c3cccc(Cl)c3)on2)n(-c2ccccc2)n1	/	/	18.5%	/	/
Cc1nn(-c2ccccc2)c2sc(C(=O)OCN3C(=O)c4ccccc4C3=O)cc12	88.9%	1.58µM*	-1.4%	-2.4%	6.2%
CCc1ccc(S(=O)(=O)N(C(=O)Oc2ccccc2)c2ccc3oc(C)c(C(=O)OC)c3c2)cc1	/	/	3.0%	/	/
Cn1c(N)c(S(=O)(=O)c2ccc(Br)cc2)c2nc3ccccc3nc21	84.2%	15.8µM*	8.2%	24.2%	?
COc1ccc(-c2nnc(SCc3ccccc3F)o2)cc1OC	56.0%	12.6µM*	-0.1%	4.3%	-2.5%
CCOC(=O)c1c(NC(=O)c2cccs2)sc(C(=O)N2CCOCC2)c1C	15.1%	?	-1.8%	1.5%	7.6%
COc1cc2c(cc1OC)/C(=C/C(=O)N1CCOCC1)NC(C)(C)C2	10.2%	5.01µM*	-1.9%	-5.0%	0.1%
O=C(Nc1cccs1)Nc1ccccc1Cl	25.1µM*	?	2.2%	-11.1%	12.6µM*
CC(C)C[C@H](N)C(=O)O	3.5%[11.4 µM]	-9.8%[7.6 µM]	2.2%[11.4 µM]	-4.2%[11 µM]	-4.6%[11.4 µM]
COc1cc(C(=O)OCc2cc3ccccc3[nH]c2=O)cc(OC)c1OC	-7.8%	3.16µM*	-0.5%	-0.5%	6.6%
CCc1ccc(-n2nc3cc(C)c(NC(=O)c4cccc5ccccc45)cc3n2)cc1	/	/	-3.2%	/	/
Cc1c(CCC(=O)O)c(=O)oc2cc3occ(-c4ccc(F)cc4)c3cc12	8.5%	10µM*	1.6%	0.3%	-14.2%
CCC(=O)N1CCc2cc(S(=O)(=O)NC(CC(C)C)C(=O)NCc3ccc(F)cc3)ccc21 (stereo unspecified)	/	/	0.4%	/	/
COc1ccc(C(=O)CSc2nc3nc(C)cc(C)c3c(=O)[nH]2)cc1OC	362.7%	2.51µM*	-0.3%	1.1%	14.8%
CC(C)=CCCC(C)CCO (stereo unspecified)	-7.3%	3.2%	0.6%	-1.0%	7.94µM*
COC(=O)c1c(NC(=O)c2nc3ccccc3s2)sc2c1CCN(C(C)=O)C2	?	3.16µM*	?	0.6%	-1.4%
C[C@@]12CCC(=O)C=C1CC[C@H]1[C@@H]2[C@@H](O)C[C@]2(C)[C@@H]1CC[C@@]2(O)C(=O)COC(=O)C1CCCC1	4.8%[11.4 µM]	-7.9%[7.6 µM]	7.9%[11.4 µM]	2.8%[11 µM]	14.1%[11.4 µM]
C=CCn1c(SCC(=O)Nc2cccc(C)c2)nnc1-c1cnccn1	-13.5%	?	3.3%	-2.1%	5.2%
NCCOB(c1ccccc1)c1ccccc1	24.7%	?	3.5%	1.6%	0.631µM*
SMILES	Tau filament bind	CRE Fsk mod	IkB sig inh	Hsp90 Hop PPI	15-hLO inh
COC(=O)c1ccc(C)cc1	2.1%	-3.9%	2.5%	-2.4%	-4.4%
COCCNc1ncnc2ccc(-c3ccoc3)cc12	-0.4%	-20.2%	-3.4%[11.4 µM]	-5.7%	-12.3%
Cc1cccc(-c2nnc(SCc3nc4ccccc4[nH]3)n2Cc2ccco2)c1	0.5%	2.51µM*	?	-5.7%	7.2%
CC(C)C12CN3CC(C(C)C)(CN(C1)C3c1ccccc1O)C2=O (stereo unspecified)	-9.3%[11.4 µM]	?	4.3%	-1.0%[11 µM]	-4.4%[11.4 µM]
O=C(O)c1cc(NS(=O)(=O)c2ccc3ccccc3c2)ccc1O	/	/	/	/	-12.6%
O=C(CCCc1ccccc1)NC1CC(=O)N(c2ccc(Cl)cc2)C1 (stereo unspecified)	/	/	2.9%	/	/
Cc1ccc(-c2nn3c(C)nnc3c3ccccc23)cc1S(=O)(=O)N1CCN(CCO)CC1	-17.1%	?	8.9%	-3.4%	-9.8%
CCC(C)C1NC(=O)C(CCNCS(=O)(=O)O)NC(=O)C(NC(=O)C(CCNCS(=O)(=O)O)NC(=O)C(NC(=O)C(CCNCS(=O)(=O)O)NC(=O)CCCCC(C)C)C(C)O)CCNC(=O)C(C(C)O)NC(=O)C(CCNCS(=O)(=O)O)NC(=O)C(CCNCS(=O)(=O)O)NC(=O)C(C(C)CC)NC1=O (stereo unspecified)	/	/	/	/	3.16µM*
CC[C@](C)(CN(C)C)OC(=O)c1ccccc1	-6.9%[25.6 µM]	-2.1%[17.1 µM]	-1.3%[25.6 µM]	-0.2%[26 µM]	8.3%[25.6 µM]
CCc1ccccc1NC(=O)c1ccc2c(SCC(=O)O)c3c(nc2c1)CCC3	/	/	8.1%	/	/
Cc1cc(C)n2nc(SCc3ncc(-c4ccccc4)o3)nc2n1	6.7%	?	-0.2%	-2.8%	-12.4%
CC(C)(C)OC(=O)N1CCC(c2c(C(=O)N3CCN(c4ccccn4)CC3)cnn2-c2ccc(F)cc2)CC1	/	/	-1.4%	/	/
CC(C)C12CN3CC(C(C)C)(CN(C1)C31C(=O)Nc3ccccc31)C2=O (stereo unspecified)	15.8µM*	-1.5%	-0.7%	-0.3%	5.1%
Cc1cc(C)c2c(=O)[nH]c(SCC(=O)N3CCCCC3)nc2n1	6.6%[11.4 µM]	2.51µM*	2.1%	?	2.6%[11.4 µM]
N#Cc1cccc(-c2nc(NCc3cccs3)c3ccccc3n2)c1	85.4%	?	1.4%[11.4 µM]	2.3%	-8.4%
CC[C@]1(O)C[C@H]2CN(CCc3c([nH]c4ccccc34)[C@](C(=O)OC)(c3cc4c(cc3OC)N(C)[C@@H]3[C@](O)(C(=O)OC)[C@H](OC(C)=O)[C@]5(CC)C=CCN6CC[C@]43[C@@H]65)C2)C1	-8.2%	0.631µM*	0.794µM*	-7.6%	?
CCOC(=O)c1scc(-c2ccccc2)c1S(=O)(=O)Nc1cc(Cl)c(OC)cc1OC	/	/	-3.2%	/	/
CCOC(=O)c1c(NC(=O)c2ccco2)sc(C(=O)N2CCCC2)c1C	28.1%	12.6µM*	-4.5%	0.5%	2.5%
N#CC1=C(N)C2=C(N3CCCCC3)CCCC2C1(C#N)C#N (stereo unspecified)	i	-6.8%	0.6%	-19.0%	12.6µM*
Cc1ccc(C(=O)OCC(=O)Nc2ccc3c(c2)OCO3)o1	-21.4%	-17.7%	-0.9%	-2.3%	-2.8%
CCCC(=O)Nc1ncnc2c1ncn2C1OC2COP(=O)(O)OC2C1OC(=O)CCC (stereo unspecified)	/	/	/	/	4.8%
CCCn1c(C)nc2c(NCCN(C)C)nc(C)nc21	0.6%	3.8%	/	-3.2%	25.1µM*
Cc1cnc(CNc2ccnc(-c3c(C)noc3C)n2)cn1	-4.5%	?	1.4%[11.4 µM]	-18.5%	-18.6%
